Results reported in PMC7862700, “An all-to-all approach to the identification of sequence-specific readers for epigenetic DNA modifications on cytosine”.

How the values were obtained:
Assay in all cases: DAPPL (digital affinity profiling via proximity ligation, sequencing); 10 mM Tris-HCl pH 7.5, 50 mM NaCl, 1 mM DTT, 4% glycerol, room temperature, 30 min; GST-TFs on glutathione beads, 16-mer random dsDNA library, 0.1% formaldehyde crosslink after washing; high values mean tight binding
FEV = biological target: T1, FEV (Homo sapiens, UniProt Q99581 1-238); settings: protein: recombinant; tags: N-terminal GST; dsDNA, one strand shown
T1 sequence: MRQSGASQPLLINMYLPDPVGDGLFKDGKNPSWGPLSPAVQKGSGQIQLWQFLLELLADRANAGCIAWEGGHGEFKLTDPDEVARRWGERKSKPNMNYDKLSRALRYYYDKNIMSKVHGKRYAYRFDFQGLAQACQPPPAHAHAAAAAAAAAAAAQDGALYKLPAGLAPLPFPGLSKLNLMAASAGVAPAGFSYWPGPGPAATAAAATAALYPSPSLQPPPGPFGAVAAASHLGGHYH
Procedure, shortened: (§1)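 Human transcription factors fused to GST were expressed in yeast, captured on glutathione beads, given DNA barcodes and pooled with a GST-only negative control. Pools were incubated with 200 nmole of a 16-mer random double-stranded DNA library in Tris/NaCl/DTT/glycerol buffer at room temperature for 30 min. They were then washed, crosslinked with 0.1% formaldehyde, proximity-ligated (BsaI/T4 ligase, 1 h, 37 °C), PCR-amplified and sequenced on an Illumina NextSeq500. Binding signal is each 6-mer's read frequency for a factor divided by its frequency for the GST control.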

ETV5 = ETV5 (Homo sapiens, UniProt P41161 1-510); settings: protein: recombinant; tags: N-terminal GST; dsDNA, one strand shown
Sequence of ETV5 (P41161 whole entry): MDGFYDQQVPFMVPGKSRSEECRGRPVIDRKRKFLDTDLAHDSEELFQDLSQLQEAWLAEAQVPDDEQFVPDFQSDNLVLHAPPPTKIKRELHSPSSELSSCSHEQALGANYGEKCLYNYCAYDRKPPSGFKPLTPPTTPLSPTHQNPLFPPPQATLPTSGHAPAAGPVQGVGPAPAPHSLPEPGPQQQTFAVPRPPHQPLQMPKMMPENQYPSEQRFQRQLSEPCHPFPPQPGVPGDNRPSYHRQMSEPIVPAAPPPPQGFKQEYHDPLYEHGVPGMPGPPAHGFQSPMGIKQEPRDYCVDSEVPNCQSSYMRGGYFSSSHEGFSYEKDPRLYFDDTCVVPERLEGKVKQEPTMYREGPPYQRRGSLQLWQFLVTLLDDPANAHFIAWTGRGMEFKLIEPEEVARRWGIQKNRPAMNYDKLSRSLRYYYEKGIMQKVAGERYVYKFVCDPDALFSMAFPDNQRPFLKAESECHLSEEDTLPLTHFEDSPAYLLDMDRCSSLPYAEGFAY
Procedure, shortened: as §1

HSF1 = HSF1 (Homo sapiens, UniProt Q00613 1-529); settings: protein: recombinant; tags: N-terminal GST; chain copies: 3; dsDNA, one strand shown
Sequence of HSF1 (Q00613 whole entry): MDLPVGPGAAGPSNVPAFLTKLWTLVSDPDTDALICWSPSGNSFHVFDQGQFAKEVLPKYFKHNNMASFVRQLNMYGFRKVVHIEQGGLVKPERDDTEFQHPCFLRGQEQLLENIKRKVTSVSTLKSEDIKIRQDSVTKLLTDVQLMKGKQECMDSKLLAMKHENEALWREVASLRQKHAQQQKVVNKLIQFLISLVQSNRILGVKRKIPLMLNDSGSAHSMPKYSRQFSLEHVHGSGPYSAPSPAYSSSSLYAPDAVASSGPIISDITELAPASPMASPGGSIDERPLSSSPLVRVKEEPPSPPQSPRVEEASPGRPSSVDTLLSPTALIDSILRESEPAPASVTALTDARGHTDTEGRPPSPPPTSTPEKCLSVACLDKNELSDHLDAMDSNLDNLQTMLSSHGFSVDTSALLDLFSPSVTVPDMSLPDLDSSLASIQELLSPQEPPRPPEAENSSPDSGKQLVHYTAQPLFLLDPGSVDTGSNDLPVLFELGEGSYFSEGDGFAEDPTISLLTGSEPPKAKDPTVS
Procedure, shortened: as §1

SPIC = biological target: T2, SPIC (Homo sapiens, UniProt Q8N5J4 1-248); settings: protein: recombinant; tags: N-terminal GST; dsDNA, one strand shown
T2 sequence: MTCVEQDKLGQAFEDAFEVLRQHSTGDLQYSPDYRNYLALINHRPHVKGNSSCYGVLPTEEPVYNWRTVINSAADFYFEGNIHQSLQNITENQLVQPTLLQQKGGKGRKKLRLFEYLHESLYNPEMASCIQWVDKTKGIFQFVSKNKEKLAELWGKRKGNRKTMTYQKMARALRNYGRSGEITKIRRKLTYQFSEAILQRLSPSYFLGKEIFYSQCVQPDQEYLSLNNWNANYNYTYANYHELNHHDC
Procedure, shortened: as §1

ELF4 = ELF4 (Homo sapiens, UniProt Q99607 1-663); settings: protein: recombinant; tags: N-terminal GST; dsDNA, one strand shown
Sequence of ELF4 (Q99607 whole entry): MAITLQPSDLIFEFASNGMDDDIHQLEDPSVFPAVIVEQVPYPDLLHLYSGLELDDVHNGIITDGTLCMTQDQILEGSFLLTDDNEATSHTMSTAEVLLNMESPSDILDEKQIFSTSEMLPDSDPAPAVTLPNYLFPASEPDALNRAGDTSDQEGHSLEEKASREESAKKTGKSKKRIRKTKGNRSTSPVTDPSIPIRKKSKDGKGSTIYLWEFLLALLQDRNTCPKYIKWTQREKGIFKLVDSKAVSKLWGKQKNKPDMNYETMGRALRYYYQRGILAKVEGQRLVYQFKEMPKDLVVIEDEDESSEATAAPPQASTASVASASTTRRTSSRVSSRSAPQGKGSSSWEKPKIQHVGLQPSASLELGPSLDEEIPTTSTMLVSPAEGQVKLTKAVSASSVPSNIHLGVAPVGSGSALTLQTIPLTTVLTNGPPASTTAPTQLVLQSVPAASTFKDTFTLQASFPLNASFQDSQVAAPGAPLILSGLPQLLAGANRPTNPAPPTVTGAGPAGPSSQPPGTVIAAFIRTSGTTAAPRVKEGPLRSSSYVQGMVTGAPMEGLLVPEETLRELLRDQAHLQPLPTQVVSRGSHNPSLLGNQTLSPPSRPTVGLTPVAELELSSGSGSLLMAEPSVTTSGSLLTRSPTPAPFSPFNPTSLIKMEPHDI
Procedure, shortened: as §1

ELK4 = biological target: T3, ELK4 (Homo sapiens, UniProt P28324-2 1-405); settings: protein: recombinant; tags: N-terminal GST; dsDNA, one strand shown
T3 sequence: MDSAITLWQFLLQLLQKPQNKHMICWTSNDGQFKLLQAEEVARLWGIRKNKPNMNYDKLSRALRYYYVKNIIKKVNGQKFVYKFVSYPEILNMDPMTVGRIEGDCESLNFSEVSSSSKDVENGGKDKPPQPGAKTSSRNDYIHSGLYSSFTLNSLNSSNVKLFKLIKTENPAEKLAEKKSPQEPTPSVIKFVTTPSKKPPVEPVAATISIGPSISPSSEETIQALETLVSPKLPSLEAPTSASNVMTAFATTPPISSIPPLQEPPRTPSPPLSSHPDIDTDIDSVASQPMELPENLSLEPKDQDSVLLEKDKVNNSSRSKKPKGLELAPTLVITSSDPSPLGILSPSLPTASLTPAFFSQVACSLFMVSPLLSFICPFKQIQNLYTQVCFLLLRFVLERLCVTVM
Procedure, shortened: as §1

ETV2 = biological target: T4, ETV2 (Homo sapiens, UniProt O00321 1-342); settings: protein: recombinant; tags: N-terminal GST; dsDNA, one strand shown
T4 sequence: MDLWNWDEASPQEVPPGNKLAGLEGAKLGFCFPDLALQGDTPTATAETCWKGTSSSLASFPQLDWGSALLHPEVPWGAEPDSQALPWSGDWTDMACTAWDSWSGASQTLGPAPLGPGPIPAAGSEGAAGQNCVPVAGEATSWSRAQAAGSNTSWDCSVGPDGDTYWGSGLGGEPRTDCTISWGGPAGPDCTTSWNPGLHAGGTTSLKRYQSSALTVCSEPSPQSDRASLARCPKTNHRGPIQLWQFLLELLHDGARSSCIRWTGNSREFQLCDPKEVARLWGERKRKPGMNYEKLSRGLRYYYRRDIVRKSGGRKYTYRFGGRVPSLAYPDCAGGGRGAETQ
Procedure, shortened: as §1

ELF3 = biological target: T5, ELF3 (Homo sapiens, UniProt P78545 1-371); settings: protein: recombinant; tags: N-terminal GST; dsDNA, one strand shown
T5 sequence: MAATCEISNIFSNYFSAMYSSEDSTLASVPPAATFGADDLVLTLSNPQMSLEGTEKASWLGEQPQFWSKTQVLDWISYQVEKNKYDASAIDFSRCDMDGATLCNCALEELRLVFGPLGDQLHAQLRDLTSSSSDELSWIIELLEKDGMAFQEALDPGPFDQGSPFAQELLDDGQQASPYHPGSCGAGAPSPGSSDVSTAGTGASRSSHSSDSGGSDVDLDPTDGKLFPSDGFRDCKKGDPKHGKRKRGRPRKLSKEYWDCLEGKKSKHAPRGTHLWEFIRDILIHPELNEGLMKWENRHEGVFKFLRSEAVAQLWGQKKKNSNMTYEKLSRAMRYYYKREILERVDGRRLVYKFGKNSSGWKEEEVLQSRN
Procedure, shortened: as §1

CRX = CRX (Homo sapiens, UniProt O43186 1-299); settings: protein: recombinant; tags: N-terminal GST; dsDNA, one strand shown
Sequence of CRX (O43186 whole entry): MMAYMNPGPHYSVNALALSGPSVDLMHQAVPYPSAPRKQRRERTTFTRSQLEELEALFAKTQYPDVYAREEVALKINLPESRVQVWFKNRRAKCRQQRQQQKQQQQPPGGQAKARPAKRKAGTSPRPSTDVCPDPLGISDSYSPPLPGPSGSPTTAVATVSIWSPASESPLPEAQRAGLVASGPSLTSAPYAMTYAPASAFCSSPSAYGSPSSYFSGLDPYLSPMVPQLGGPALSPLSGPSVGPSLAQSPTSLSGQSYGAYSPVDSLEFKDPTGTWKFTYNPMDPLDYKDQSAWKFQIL
Procedure, shortened: as §1

ETV1 = ETV1 (Homo sapiens, UniProt P50549 1-477); settings: protein: recombinant; tags: N-terminal GST; dsDNA, one strand shown
Sequence of ETV1 (P50549 whole entry): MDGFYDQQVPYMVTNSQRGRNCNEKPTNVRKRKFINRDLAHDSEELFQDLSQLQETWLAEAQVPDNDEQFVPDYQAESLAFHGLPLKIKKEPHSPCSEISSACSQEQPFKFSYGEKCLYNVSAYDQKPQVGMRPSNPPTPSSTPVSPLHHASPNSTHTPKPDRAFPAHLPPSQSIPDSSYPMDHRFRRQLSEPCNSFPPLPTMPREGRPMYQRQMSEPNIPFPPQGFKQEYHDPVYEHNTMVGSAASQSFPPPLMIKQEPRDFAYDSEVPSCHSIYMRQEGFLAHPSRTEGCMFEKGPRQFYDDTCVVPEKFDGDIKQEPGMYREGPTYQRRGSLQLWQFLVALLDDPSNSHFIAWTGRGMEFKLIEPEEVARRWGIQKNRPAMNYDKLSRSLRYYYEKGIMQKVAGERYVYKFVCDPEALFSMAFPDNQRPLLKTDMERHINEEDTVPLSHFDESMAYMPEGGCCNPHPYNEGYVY
Procedure, shortened: as §1

ERF = biological target: T6, ERF (Homo sapiens, UniProt P50548 1-548); settings: protein: recombinant; tags: N-terminal GST; dsDNA, one strand shown
T6 sequence: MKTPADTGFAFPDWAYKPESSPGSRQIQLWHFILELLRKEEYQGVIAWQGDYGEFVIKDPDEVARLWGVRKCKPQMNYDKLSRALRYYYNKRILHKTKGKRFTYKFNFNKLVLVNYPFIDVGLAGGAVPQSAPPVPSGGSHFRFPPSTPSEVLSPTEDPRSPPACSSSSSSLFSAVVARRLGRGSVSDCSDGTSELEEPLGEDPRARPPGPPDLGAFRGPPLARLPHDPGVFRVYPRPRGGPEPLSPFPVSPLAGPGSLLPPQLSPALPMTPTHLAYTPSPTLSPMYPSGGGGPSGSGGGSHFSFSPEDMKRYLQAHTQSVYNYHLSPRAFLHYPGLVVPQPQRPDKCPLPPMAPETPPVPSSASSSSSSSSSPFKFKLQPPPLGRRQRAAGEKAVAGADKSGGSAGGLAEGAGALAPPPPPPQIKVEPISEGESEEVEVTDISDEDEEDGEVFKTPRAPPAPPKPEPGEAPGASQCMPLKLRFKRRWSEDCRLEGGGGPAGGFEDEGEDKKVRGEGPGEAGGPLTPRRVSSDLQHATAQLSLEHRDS
Procedure, shortened: as §1

ETV3L = biological target: T7, ETV3L (Homo sapiens, UniProt Q6ZN32 1-361); settings: protein: recombinant; tags: N-terminal GST; dsDNA, one strand shown
T7 sequence: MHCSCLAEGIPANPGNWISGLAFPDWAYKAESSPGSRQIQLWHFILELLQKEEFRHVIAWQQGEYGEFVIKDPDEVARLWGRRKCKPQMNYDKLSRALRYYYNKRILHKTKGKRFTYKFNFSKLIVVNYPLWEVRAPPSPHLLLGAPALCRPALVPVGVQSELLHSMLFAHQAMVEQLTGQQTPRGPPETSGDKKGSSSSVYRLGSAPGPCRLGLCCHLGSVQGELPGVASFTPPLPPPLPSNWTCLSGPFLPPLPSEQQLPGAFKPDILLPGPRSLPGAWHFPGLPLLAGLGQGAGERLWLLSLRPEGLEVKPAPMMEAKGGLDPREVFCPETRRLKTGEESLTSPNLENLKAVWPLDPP
Procedure, shortened: as §1

ETS2 = biological target: T8, ETS2 (Homo sapiens, UniProt P15036 1-469); settings: protein: recombinant; tags: N-terminal GST; dsDNA, one strand shown
T8 sequence: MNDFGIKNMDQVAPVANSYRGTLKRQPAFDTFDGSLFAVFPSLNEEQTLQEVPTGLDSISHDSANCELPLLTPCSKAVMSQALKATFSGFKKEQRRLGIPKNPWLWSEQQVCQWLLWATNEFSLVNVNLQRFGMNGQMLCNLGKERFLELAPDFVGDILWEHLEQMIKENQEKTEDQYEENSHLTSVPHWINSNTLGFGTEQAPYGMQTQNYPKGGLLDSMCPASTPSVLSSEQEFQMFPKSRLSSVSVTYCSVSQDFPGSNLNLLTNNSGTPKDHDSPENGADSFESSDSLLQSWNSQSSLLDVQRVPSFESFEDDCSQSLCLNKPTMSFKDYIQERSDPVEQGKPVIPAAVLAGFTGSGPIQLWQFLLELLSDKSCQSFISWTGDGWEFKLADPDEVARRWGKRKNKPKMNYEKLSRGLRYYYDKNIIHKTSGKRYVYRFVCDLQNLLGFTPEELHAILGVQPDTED
Procedure, shortened: as §1

SPDEF = biological target: T9, SPDEF (Homo sapiens, UniProt O95238 1-335); settings: protein: recombinant; tags: N-terminal GST; dsDNA, one strand shown
T9 sequence: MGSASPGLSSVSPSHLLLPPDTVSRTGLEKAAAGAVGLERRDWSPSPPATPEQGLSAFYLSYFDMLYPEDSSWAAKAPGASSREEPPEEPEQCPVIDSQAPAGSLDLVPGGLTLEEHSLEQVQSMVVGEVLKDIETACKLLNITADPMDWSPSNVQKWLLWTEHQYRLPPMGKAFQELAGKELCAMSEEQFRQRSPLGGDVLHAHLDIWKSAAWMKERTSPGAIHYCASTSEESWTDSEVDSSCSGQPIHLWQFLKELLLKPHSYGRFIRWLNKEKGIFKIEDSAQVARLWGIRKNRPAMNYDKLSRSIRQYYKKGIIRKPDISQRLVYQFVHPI
Procedure, shortened: as §1

ETV7 = biological target: T10, ETV7 (Homo sapiens, UniProt Q9Y603 1-341); settings: protein: recombinant; tags: N-terminal GST; dsDNA, one strand shown
T10 sequence: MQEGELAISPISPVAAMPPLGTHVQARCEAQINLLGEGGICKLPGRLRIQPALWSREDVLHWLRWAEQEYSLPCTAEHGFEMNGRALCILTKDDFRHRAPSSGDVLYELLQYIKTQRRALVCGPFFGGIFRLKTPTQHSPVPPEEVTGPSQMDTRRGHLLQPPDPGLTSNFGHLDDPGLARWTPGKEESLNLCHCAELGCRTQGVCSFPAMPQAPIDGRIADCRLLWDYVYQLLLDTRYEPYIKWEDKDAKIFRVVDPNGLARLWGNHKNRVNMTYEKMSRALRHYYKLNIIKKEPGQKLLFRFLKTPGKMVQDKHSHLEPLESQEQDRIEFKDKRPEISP
Procedure, shortened: as §1

ELF5 = biological target: T11, ELF5 (Homo sapiens, UniProt Q9UKW6-2 1-255); settings: protein: recombinant; tags: N-terminal GST; dsDNA, one strand shown
T11 sequence: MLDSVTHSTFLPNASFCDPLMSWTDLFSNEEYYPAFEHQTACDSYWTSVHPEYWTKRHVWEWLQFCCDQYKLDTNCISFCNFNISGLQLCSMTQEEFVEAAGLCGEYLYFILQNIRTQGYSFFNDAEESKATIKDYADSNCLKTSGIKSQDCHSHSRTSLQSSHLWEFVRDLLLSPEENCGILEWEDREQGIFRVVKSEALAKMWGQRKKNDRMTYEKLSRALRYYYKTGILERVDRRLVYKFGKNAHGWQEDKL
Procedure, shortened: as §1

ETV3 = biological target: T12, ETV3 (Homo sapiens, UniProt P41162-2 1-143); settings: protein: recombinant; tags: N-terminal GST; dsDNA, one strand shown
T12 sequence: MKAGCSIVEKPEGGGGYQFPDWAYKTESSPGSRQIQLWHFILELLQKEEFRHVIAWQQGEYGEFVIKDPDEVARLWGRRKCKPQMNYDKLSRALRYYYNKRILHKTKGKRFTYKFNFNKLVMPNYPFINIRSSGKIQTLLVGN
Procedure, shortened: as §1

ETV6 = ETV6 (Homo sapiens, UniProt P41212 1-452); settings: protein: recombinant; tags: N-terminal GST; dsDNA, one strand shown
Sequence of ETV6 (P41212 whole entry): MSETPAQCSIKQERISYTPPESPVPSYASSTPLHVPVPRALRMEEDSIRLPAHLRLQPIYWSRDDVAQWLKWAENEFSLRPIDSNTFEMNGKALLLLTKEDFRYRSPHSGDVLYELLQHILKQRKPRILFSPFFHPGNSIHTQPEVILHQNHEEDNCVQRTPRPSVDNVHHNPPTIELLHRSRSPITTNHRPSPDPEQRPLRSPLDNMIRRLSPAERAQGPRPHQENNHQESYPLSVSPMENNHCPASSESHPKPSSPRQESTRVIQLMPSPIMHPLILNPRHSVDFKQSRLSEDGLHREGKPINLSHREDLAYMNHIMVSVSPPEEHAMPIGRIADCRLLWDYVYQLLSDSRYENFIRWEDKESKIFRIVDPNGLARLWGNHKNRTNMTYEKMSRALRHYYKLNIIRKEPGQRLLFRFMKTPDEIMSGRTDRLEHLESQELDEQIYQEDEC
Procedure, shortened: as §1

TTTGCG
binding signal (FEV): 1.13 fold enrichment (6-mer frequency, TF over GST control)
binding signal (ETV5): 1.29 fold enrichment (6-mer frequency, TF over GST control)
binding signal (HSF1): 1.3 fold enrichment (6-mer frequency, TF over GST control)
binding signal (SPIC): 1.37 fold enrichment (6-mer frequency, TF over GST control)
binding signal (ELF4): 1.21 fold enrichment (6-mer frequency, TF over GST control)
binding signal (ELK4): 1.03 fold enrichment (6-mer frequency, TF over GST control)
binding signal (ETV2): 1.13 fold enrichment (6-mer frequency, TF over GST control)
binding signal (ELF3): 1.3 fold enrichment (6-mer frequency, TF over GST control)
binding signal (CRX): 1.31 fold enrichment (6-mer frequency, TF over GST control)
binding signal (ETV1): 1.34 fold enrichment (6-mer frequency, TF over GST control)
binding signal (ERF): 1.36 fold enrichment (6-mer frequency, TF over GST control)
binding signal (ETV3L): 1.16 fold enrichment (6-mer frequency, TF over GST control)
binding signal (ETS2): 1.21 fold enrichment (6-mer frequency, TF over GST control)
binding signal (SPDEF): 1.2 fold enrichment (6-mer frequency, TF over GST control)
binding signal (ETV7): 1.11 fold enrichment (6-mer frequency, TF over GST control)
binding signal (ELF5): 1.16 fold enrichment (6-mer frequency, TF over GST control)
binding signal (ETV3): 1.17 fold enrichment (6-mer frequency, TF over GST control)
binding signal (ETV6): 1.29 fold enrichment (6-mer frequency, TF over GST control)
